# From PubChem BioAssay (NCI)
# Compounds without any hit were thinned out: in the full panel of roughly 83,000, 20% have a hit.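 Treatment: one concentration, 48 hours, 96-well format. Scoring: percent growth, with anything below 10 considered active.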 Values without a mark were called inactive. Calls of active or inactive are those of the source.
# Assays:
# Assay in all cases: NCI-60 one-dose screen, 48 h (100 = growth as untreated, 0 = no growth, -100 = all killed)
# Settings in all cases: 10 µM unless noted
# HCT-15 colon = system: HCT-15 colon
# HT29 colon = system: HT29 colon
# SNB-75 CNS = system: SNB-75 CNS
# SNB-19 CNS = system: SNB-19 CNS
# U251 CNS = system: U251 CNS
# PC-3 prostate = system: PC-3 prostate
# SK-MEL-5 melanoma = system: SK-MEL-5 melanoma
# UACC-62 melanoma = system: UACC-62 melanoma
# LOX IMVI melanoma = system: LOX IMVI melanoma
# SK-MEL-28 melanoma = system: SK-MEL-28 melanoma
# SK-MEL-2 melanoma = system: SK-MEL-2 melanoma
# EKVX NSCLC = system: EKVX NSCLC
# SN12C renal = system: SN12C renal
# UO-31 renal = system: UO-31 renal
# TK-10 renal = system: TK-10 renal
# ACHN renal = system: ACHN renal
# CAKI-1 renal = system: CAKI-1 renal
# CCRF-CEM leukemia = system: CCRF-CEM leukemia
# MOLT-4 leukemia = system: MOLT-4 leukemia
# A498 renal = system: A498 renal
SMILES,growth (HCT-15 colon),growth (HT29 colon),growth (SNB-75 CNS),growth (SNB-19 CNS),growth (U251 CNS),growth (PC-3 prostate),growth (SK-MEL-5 melanoma),growth (UACC-62 melanoma),growth (LOX IMVI melanoma),growth (SK-MEL-28 melanoma),growth (SK-MEL-2 melanoma),growth (EKVX NSCLC),growth (SN12C renal),growth (UO-31 renal),growth (TK-10 renal),growth (ACHN renal),growth (CAKI-1 renal),growth (CCRF-CEM leukemia),growth (MOLT-4 leukemia),growth (A498 renal)
CCCCN1CCN(c2ccc3nc(-c4ccc5nc(-c6ccc(OCC)c(OCC)c6)[nH]c5c4)[nH]c3c2)CC1,-30.4% (active),-20.8% (active),24.1%,-28.8% (active),-61.4% (active),-49.1% (active),8.19% (active),17.7%,-81.9% (active),45.8%,13.1%,24.6%,18.8%,74.4%,57%,12.7%,27.7%,-0.368% (active),-0.133% (active),
CNC=O,99.3%,92.6%,86.8%,97.5%,100%,98.1%,59.9%,96.2%,97.1%,96.6%,110%,156%,99.8%,89.5%,101%,110%,99.6%,103%,106%,
Cc1cc(NS(=O)(=O)c2ccccc2)c(OS(=O)(=O)c2ccccc2)cc1C,102%,111%,89.5%,98.1%,99.8%,89.7%,102%,94%,99.3%,112%,118%,104%,94%,73.6%,119%,104%,109%,97.5%,88.5%,
CN(C)CN1CCN(c2ccc3nc(-c4ccc5nc(-c6ccc(C(F)(F)F)cc6)[nH]c5c4)[nH]c3c2)CC1,91.6%,29.3%,38.8%,69.6%,60%,68.4%,23.6%,44.8%,32.2%,42.7%,52%,79%,64.4%,131%,130%,79.3%,73.6%,38.6%,44.2%,
O=[N+]([O-])c1ccc(-c2cc3c(Nc4ccc(Cl)c(C(F)(F)F)c4)ncnc3s2)cc1,10.2%,3.89% (active),16.4%,12.1%,8.85% (active),11.5%,-42.5% (active),-1.39% (active),6.09% (active),20.1%,-4.98% (active),7.59% (active),2.43% (active),-3.64% (active),9.44% (active),4.57% (active),,17.5%,9.22% (active),-13% (active)
OC(CBr)c1ccnc2ccccc12 (centres undefined),103%,85.1%,94.8%,104%,95.8%,88.8%,106%,95.1%,96.3%,109%,93.3%,103%,99.6%,83.4%,89.4%,,,76.8%,93.8%,102%
Cc1ccc(Nc2ccc(Nc3ccc(C)cc3S(=O)(=O)O)c3c2C(=O)c2ccccc2C3=O)c(S(=O)(=O)O)c1,103%,98.4%,85.3%,108%,107%,83%,102%,97.3%,102%,107%,101%,91.5%,98.5%,78.4%,98.3%,,,95.6%,116%,119%
NC(=S)c1csc(CCNC(=O)c2ccccc2)n1,100%,107%,97.7%,107%,97.6%,96.6%,115%,105%,110%,108%,115%,115%,91.8%,91%,107%,105%,91.3%,90.3%,102%,
CCN(CC)CCNc1ccc(C)c2sc3cc(C)ccc3c(=O)c12,21.2%,1.25% (active),67.2%,57.6%,45.5%,41%,21.9%,-15.2% (active),28.4%,74.5%,55.7%,81.3%,53.8%,41%,57.9%,,,34%,30.6%,84.8%
CCC(C)NCc1ccccc1 (centres undefined),107%,84.9%,95.9%,102%,102%,78.1%,106%,95.3%,102%,112%,92.6%,103%,100%,88%,96.9%,,,83.4%,93.5%,88.8%
COc1cc2c(=O)n(CCCn3ccnc3)c3c4cc5c(cc4ccc3c2cc1OC)OCO5,10.1%,-24% (active),1.74% (active),19.3%,-2.14% (active),11.6%,-75.9% (active),-50.9% (active),-62.4% (active),40.1%,22%,21.3%,16.9%,-27.3% (active),35.3%,,,3.73% (active),3.68% (active),-75.6% (active)
COc1cc2c(cc1OC)-c1ccc3cc4c(cc3c1N(CCCn1ccnc1)C2)OCO4,95.7%,27.6%,13.2%,17.2%,-6.84% (active),37.6%,8.78% (active),-20.4% (active),1.62% (active),59.2%,37.7%,98.2%,18.1%,80.8%,91.3%,,,1.56% (active),2.11% (active),85.2%
CC(=O)c1cc2c(o1)C(=O)c1ccccc1C2=O,-77% (active),-18.3% (active),-98.5% (active),-90.8% (active),-81.2% (active),-10.4% (active),-96.3% (active),-82.7% (active),-59.3% (active),-70.8% (active),-69.4% (active),-81% (active),-81.2% (active),-98.1% (active),-96.4% (active),-98.3% (active),-98.4% (active),-74.8% (active),-43% (active),
O=C(/C=C/C12c3ccccc3C(c3ccccc31)C1C(=O)NC(=O)C12)c1ccccc1 (centres undefined),20%,18.3%,-2.11% (active),32.9%,25.6%,29.9%,28.8%,36.3%,2.81% (active),44.7%,30.9%,21%,18.8%,39.7%,44.3%,32.7%,45.2%,12.6%,16.6%,
Cc1nc(Nc2ccc(NC(=S)Nc3ccccc3)cc2)nc2nc(Nc3cccc(Cl)c3)[nH]c(=O)c12,98.2%,114%,84.7%,102%,92%,93.1%,102%,102%,92%,93.2%,88.8%,119%,97.4%,96.4%,142%,96.7%,,81.2%,64.9%,
COc1cccc(CCC2CCCN(c3cc(C)nc(N)n3)C2)c1 (centres undefined),21.9%,4.64% (active),25.9%,23.8%,15%,20.2%,18.2%,29.3%,17%,50.2%,29.1%,41.4%,34.1%,35.7%,37.5%,,,25.7%,27.5%,-2.99% (active)
Cl.Fc1c[c-]c(-c2ccccn2)c(F)c1.[Pt].c1ccc([PH+](C[PH+](c2ccccc2)c2ccccc2)c2ccccc2)cc1,-80.1% (active),-64.7% (active),-95.5% (active),-88.9% (active),-77.1% (active),-57.7% (active),-98.2% (active),-82.3% (active),-88.9% (active),-92.5% (active),-74.6% (active),-84.4% (active),-70.3% (active),-93.2% (active),-81.4% (active),-97.8% (active),-91% (active),,-38.9% (active),
